Common to all, as to assay: NCI-60 one-dose screen, 48 h (100 = growth as untreated, 0 = no growth, -100 = all killed)
What all share (conditions): 10 µM

The test system of test [1] is NCI-H23 lung.
Test [2] concerns NCI-H226 lung.
Test [3] has as its system HOP-62 NSCLC.
The test system of test [4] is NCI-H460 lung.
Test [5] concerns HOP-92 NSCLC.
Test [6] relates to NCI-H522 lung.
The test system of test [7] is 786-0 renal.
Test [8] concerns COLO 205 colon.
Test [9] concerns K-562 leukemia.
The subject of test [10] is MDA-MB-231 breast.
The test system of test [11] is SF-268 CNS.
The subject of test [12] is SF-295 CNS.
The test system of test [13] is SF-539 CNS.
The test system of test [14] is UACC-257 melanoma.
In test [15] the test system is M14 melanoma.
Test [16] relates to NCI-H322M lung.
Test [17] has as its system A549/ATCC NSCLC.
Test [18] deals with DU-145 prostate.
In test [19] the test system is MALME-3M melanoma.
Test [20] relates to RXF 393 renal.

This is part of a sample that, as a whole, favours compounds with a hit. Of some 83,000 tested, about 20% had one in any assay.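 Growth was measured after 48 h exposure to one concentration of compound in 96-well plates. Values under 10 count as active.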 Unmarked numbers belong to inactive results. Calls of active or inactive are those of the source.

For the compound `Cc1nc2ccccc2c2nnc(SCC(=O)N(Cc3ccccc3)c3ccccc3)n12`, the growth in [1] is 89.1%; in [2], 94%; in test [3] it was 95.7%; in test [4] it was 107%; in test [5], 82.5%; in [6], 70.9%. Moreover, the growth in [7] is 103%; in test [8], 101%; in [9], 85.9%; in test [10] it was 92.1%; in test [11], 94.6%; in test [12], 88.2%. Also, the growth in test [13] was 99.2%; in test [14], 92.8%; in test [15] it was 119%.
Consider `C/C(=C\c1ccc([N+](=O)[O-])cc1)C(=O)O`, for which the growth in [1] was 102%; in test [2], 98.3%; in test [16] it was 111%; in test [5], 95.1%; in test [6], 87.1%; in test [17], 91.7%. Also, the growth was 96.7% in test [7]; 110% in [18]; 97.9% in test [9]; 108% in test [19]; 102% in [10]; 102% in test [20]. Moreover, the growth in test [11] is 105%; in test [12] it was 98.4%; in [13], 100%; in [14] it was 98.8%; in test [15], 95.1%.
`O=C1C=CC(=O)N1c1ccc(I)cc1Cl`: the growth is 100% in test [1]; 108% in test [2]; 90.7% in test [3]; 109% in test [4]; -29.7% (active) in test [6]; 46% in test [17]. Moreover, the growth in test [7] was 97%; in test [8] it was 113%; in [18] it was 110%; in test [9], 114%; in test [10], 107%; in test [20], 110%. Further, the growth in test [11] is 126%; in [13], 97.1%; in test [14] it was -2.76% (active); in test [15], 95.1%.
With `CC(=O)NC(N)=S`, the growth in [1] was 103%; in test [2] it was 103%; in test [3], 110%; in test [4], 105%; in [5] it was 89.7%; in [6], 95.6%. For the same compound, the growth was 96.1% in [17]; 105% in test [7]; 120% in test [8]; 107% in [18]; 121% in [9]; 115% in [10]. Also, the growth in test [20] was 105%; in [11] it was 110%; in test [12], 101%; in test [13] it was 107%; in [14], 101%; in test [15] it was 127%.
In the case of `CCc1nc(N)nc(N)c1-c1ccc(Cl)cc1`, the growth was 64.4% in [1]; 65.7% in test [2]; 64.2% in test [3]; 21.2% in test [4]; 97.7% in [5]; 83% in test [6]. For the same compound, the growth is 26.6% in test [17]; 35.9% in test [7]; 76.5% in test [8]; 55.4% in test [18]; 20.3% in test [9]; 69.9% in [10]. Also, the growth is 71.6% in [20]; 49.2% in test [11]; 37.5% in [12]; 72.4% in test [14]; 40.9% in [15].
For the compound `CC(=O)OC(C(=O)O)c1ccccc1` (stereo not given), the growth in [1] is 111%; in test [2] it was 110%; in test [3], 112%; in test [6], 107%; in [17], 106%; in test [7], 109%. For the same compound, the growth in test [18] is 106%; in test [9], 108%; in [10], 105%; in [20], 112%; in [11], 101%; in [12], 113%. The growth in test [13] is 111%; in [14], 106%; in test [15], 110%.
With `Cc1ccccc1N=C(c1ccccc1)C1C(=O)c2ccccc2C1=O`, the growth in test [1] is 87.6%; in test [2] it was 90.4%; in [3], 98.8%; in [4], 101%; in test [5], 72.7%; in test [6], 59%. In addition, the growth in test [7] is 88.6%; in test [8], 103%; in test [9] it was 61.8%; in test [10], 98.7%; in [11], 88.1%; in [12], 93.6%. Besides, the growth in [13] was 77.8%; in [14], 96%; in test [15], 78%.
On to `CCCC(C)OCC(=O)O` (stereo not given), for which the growth is 109% in test [1]; 96.8% in test [16]; 111% in [3]; 103% in [4]; 76.6% in [5]; 101% in [6]. Also, the growth is 93.9% in test [17]; 107% in test [7]; 108% in test [8]; 106% in test [18]; 112% in test [9]; 90.7% in test [19]. Besides, the growth was 105% in [10]; 96.4% in test [20]; 99.2% in [11]; 98.5% in [12]; 102% in test [13]; 90.2% in test [14]. For the same compound, the growth in test [15] was 106%.
Regarding `COc1cc([C@@H]2c3cc4c(cc3[C@H](O)[C@H]3COC(=O)[C@H]23)OCO4)cc(OC)c1OC`, the growth in [1] was 13.1%; in test [2] it was -9.84% (active); in test [4] it was 9.21% (active); in [5], 11.3%; in [17], 14.2%; in [7] it was 12.4%. Also, the growth in test [8] is -57.8% (active); in [18] it was -23.9% (active); in [19], 54.2%; in [10] it was 10.1%; in test [20] it was 41%; in test [11] it was 27.3%. Further, the growth in test [12] was -14.1% (active); in test [13], 5.77% (active); in test [14], 53.2%; in test [15], 6.41% (active).
Turning to `COc1cc(/C=C(\C#N)C(=O)c2ccccc2)ccc1OCc1ccccc1`, the growth in test [1] was 91.5%; in test [2] it was 92.3%; in [16], 91.6%; in test [4], 101%; in test [6], 97.6%; in [17], 104%. For the same compound, the growth was 101% in [7]; 102% in test [18]; 120% in test [9]; 86.1% in [19]; 94.6% in test [10]; 100% in [20]. The growth in [11] is 93.2%; in test [12] it was 103%; in test [13], 99.9%; in [14] it was 106%; in test [15], 97.5%.

The record behind these values is PubChem BioAssay (NCI).
